{"source": "the supplement of paper PMC8183993", "note": "Structures can show the parent of a compound that is named as a salt. ± gives the standard deviation of the averaged measurements. The full ranking holds about 3,200 compounds; the median of “nuclei count (viability) relative to DMSO” is about 99, and the lowest 2% start at about 16. Many of the other results were omitted from the sample, so the lowest values are more common in it than they were."}
{"tested_on": "U2OS", "experiment": "nuclei count (viability) relative to DMSO (% of DMSO); higher = more viable cells", "settings": "10 µM; 24 h", "protocol": "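Primary image-based screen in U2OS cells: compounds at 10 uM for 24 h, then a 1 h o-propargyl-puromycin (OPP) pulse, click labelling, and high-throughput microscopy. Mean cytoplasmic OPP intensity and nuclei count were normalised to DMSO wells within each plate (DMSO = 100) and averaged over triplicate plates.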"}
{"compound": "NC(N)=S", "note": "[Thiourea]", "nuclei count": 103}
{"compound": "Nc1nc(N)c2nc(-c3cccc(O)c3)cnc2n1", "nuclei count": "94.7 ± 4.5"}
{"compound": "c1ccc2sc(N3CCN(Cc4ccc5c(c4)OCO5)CC3)nc2c1", "note": "[2-[1-(4-Piperonyl)piperazinyl]benzothiazole]", "nuclei count": 111}
{"compound": "CC(C)C[C@H](NC(=O)[C@H](CCc1ccccc1)NC(=O)CN1CCOCC1)C(=O)N[C@@H](Cc1ccccc1)C(=O)N[C@@H](CC(C)C)C(=O)[C@@]1(C)CO1", "note": "[Carfilzomib (PR-171)]", "nuclei count": 7.25}
{"compound": "C[C@H](N[C@@H](CCc1ccccc1)C(=O)O)C(=O)N1CCC[C@H]1C(=O)O", "note": "[Enalaprilat dihydrate]", "nuclei count": 94.3}
{"compound": "CC(C)c1nc(CN(C)C(=O)N[C@@H](CCN2CCOCC2)C(=O)N[C@H](CC[C@H](Cc2ccccc2)NC(=O)OCc2cncs2)Cc2ccccc2)cs1", "note": "[Cobicistat (GS-9350)]", "nuclei count": 96.2}
{"compound": "CC1OC2(CS1)CN1CCC2CC1", "note": "(stereo not given) [Cevimeline hydrochloride]", "nuclei count": 101}
{"compound": "Cc1ccc(C(=O)c2cc(/C=C/C(=O)NO)n(C)c2)cc1", "nuclei count": 92.7}
{"compound": "CN(Cc1ccccc1)C(=O)[C@H](Cc1ccc2ccccc2c1)NC(=O)[C@@H]1C[C@@H](O)CN1C(=O)c1cn(C)c2ccccc12", "nuclei count": 98}
{"compound": "Cc1cc2c(cc1C1(c3ccc(C(=O)O)cn3)CC1)C(C)(C)CCC2(C)C", "nuclei count": 102}
{"compound": "CCc1cncnc1N1CCN(Cc2nc3ccc(C(F)(F)F)cc3[nH]2)CC1", "nuclei count": "99.88 ± 0.89"}
{"compound": "Cc1nc2ccc(NC(=O)Nc3ccnc4cccnc34)cc2o1", "nuclei count": 99.6}
{"compound": "Cc1c(C(=O)NC2CCCCC2)sc2nc3ccc(N)cc3n12", "nuclei count": 99.5}
{"compound": "NC(=O)Nc1cc(-c2cccc(F)c2)sc1C(=O)N[C@H]1CCCNC1", "nuclei count": 7.62}
{"compound": "NC(=O)Nc1sc(-c2ccc(F)cc2)cc1C(N)=O", "nuclei count": "47 ± 0.38"}
{"compound": "Cc1ccc2c(c1)C(=O)C1(O)CCN(c3ccccc3)C1=N2", "note": "(stereo not given) [(?)-Blebbistatin]", "nuclei count": 96.3}
{"compound": "CC(C(=O)Nc1cccc(/N=C/c2c(O)ccc3ccccc23)c1)c1ccccc1", "note": "(stereo not given) [Salermide]", "nuclei count": 101}
{"compound": "Cc1cc(/C=C/c2ccc3cc(N(C)C)ccc3[n+]2C)c(C)n1-c1ccccc1", "note": "[Pyrvinium pamoate]", "nuclei count": 6.32}
{"compound": "CN1CCN(CCc2ccc(Cl)c(Cl)c2)CC1", "note": "[BD 1063 dihydrochloride]", "nuclei count": 104}
{"compound": "OC(c1ccccc1)C1CCN(CCc2ccccc2)CC1", "note": "(stereo not given)", "nuclei count": 99.4}
{"compound": "NS(=O)(=O)c1cccc2c1c([N+](=O)[O-])cc1nc(O)c(O)nc12", "nuclei count": 98.7}
{"compound": "NS(=O)(=O)c1cccc2c1c([N+](=O)[O-])cc1nc(O)c(O)nc12", "note": "[NBQX disodium salt]", "nuclei count": 109}
{"compound": "CNC(=O)c1ccccc1Nc1nc(Nc2ccc(N3CCOCC3)cc2OC)ncc1Cl", "nuclei count": "38.9 ± 1.6"}
{"compound": "COc1cc(N2CCC(N)CC2)ccc1Nc1ncc(Cl)c(-c2c[nH]c3ccccc23)n1", "nuclei count": 7.03}
{"compound": "CCOc1cc(N2CCC(O)CC2)ccc1Nc1ncc2c(n1)N(C)c1ccccc1C(=O)N2C", "nuclei count": 95.5}
